Among the data in PubChem BioAssay (EPA / NIEHS) are outcome and AC50 values, retold here.

By AC50 is commonly meant the midpoint of the concentration-response curve, whichever way the signal moves.

Inconclusive results are not listed. The source made the active and inactive calls. Rule for the calls, unless noted: active = hit-call score of the fitted dose curve at least 0.9, where 1 is the maximum; inactive = score below 0.9.

Assay [1] is described as follows: APR_HepG2_CellCycleArrest_1hr: Apredica 1-hour HepG2 Assay for Cell Cycle Arrest (AID 2282666). The settings on record: high-content imaging, actives raise or lower the signal. In short, it runs like this: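 HepG2 cells exposed for 1 h to 0.39–200 uM compound (0.5% DMSO). Fixed, Hoechst-stained nuclei imaged by ArrayScan; DNA content quantified by Cell Cycle analysis; bidirectional fit against DMSO.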

A short description of assay [2]: ACEA_ER_80hr: ACEA Biosciences xCELLigence Real-Time Cell Analysis on Estrogen Receptor Agonism for Proliferation (AID 2282667; active = hit-call score of the fitted dose curve at least 0.9, where 1 is the maximum). The settings on record: T47D proliferation, impedance (xCELLigence), 80 h. The method, boiled down: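 Real-time impedance growth kinetics of human T-47D breast cells read 80 h after dosing, gain-of-signal fitted relative to DMSO. Compounds: 1:4 serial series, top final concentration 100 uM, n = 2.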

Assay [3] in a line: APR_HepG2_CellLoss_1hr: Apredica 1-hour HepG2 Assay for Cell Loss (AID 2282668).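 Note: curves fitted both ways against DMSO so gain or loss of cells counts.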 As to conditions: high-content imaging. The method, boiled down:
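HepG2 cells were treated for 1 h with compound at 0.39–200 uM, in duplicate, in 0.5% DMSO. After formaldehyde fixation, Hoechst 33342-stained nuclei were imaged on an ArrayScan to count cells. Data were fitted bidirectionally versus DMSO.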

The nature of assay [4]: APR_HepG2_MicrotubuleCSK_1hr: Apredica 1-hour HepG2 Assay for Microtubule CSK Stabilty (AID 2282669). As to conditions: HepG2 microtubule cytoskeleton imaging, actives raise or lower the signal. In short, it runs like this: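 HepG2 cells exposed 1 h to 0.39–200 uM compound (0.5% DMSO, duplicates), then formaldehyde-fixed, permeabilized and immunostained for alpha-tubulin with Hoechst nuclei. Imaged by ArrayScan high-content analysis; bidirectional fit versus DMSO.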

A short description of assay [5]: APR_HepG2_p53Act_1hr: Apredica 1-hour HepG2 Assay for p53 Activation (AID 2282671). The settings on record: high-content imaging, actives raise or lower the signal. In short, it runs like this:
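HepG2 cells treated 1 h with compound at 0.39–200 uM (10 concentrations, duplicate) in 0.5% DMSO. Formaldehyde-fixed, permeabilised cells immunostained for p53 with Hoechst 33342; high-content imaging, bidirectional fit versus DMSO.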

The nature of assay [6]: APR_HepG2_MitoticArrest_1hr: Apredica 1-hour HepG2 Assay for Mitotic Arrest (AID 2282672). The settings on record: high-content imaging, actives raise or lower the signal. In short, it runs like this:
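HepG2 cells exposed 1 hr to compounds at 0.39–200 uM (0.5% v/v DMSO final), then fixed in 3.7% formaldehyde and immunostained for phospho-histone H3 with Hoechst 33342. Mitotic arrest scored by automated fluorescence imaging, fitted bidirectionally versus DMSO.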

The nature of assay [7]: APR_HepG2_P-H2AX_1hr: Apredica 1-hour HepG2 Assay for H2AX Phosphorylation (AID 2282673). As to conditions: high-content imaging, actives raise or lower the signal. The method, boiled down:
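HepG2 dosed 1 hr at 0.39-200 uM (0.5% DMSO final), duplicate. Fixed in 3.7% formaldehyde, Triton permeabilized, immunostained for phospho-histone H2A.x (1:200) with Hoechst 33342; ArrayScan 20x imaging, bidirectional fit vs DMSO.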

Assay [8] can be described thus: APR_HepG2_MitoMembPot_1hr: Apredica 1-hour HepG2 Assay for Mitochondrial Membrane Potential (AID 2282675). As to conditions: imaging, actives raise or lower the signal. The method, boiled down: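 HepG2 cells dosed 1 hour with 0.39–200 uM compound in duplicate, 0.5% DMSO final. MitoTracker Red CMXRos (250 nM, 30 min) loaded before formaldehyde fixation; fluorescence quantified by high-content imaging, bidirectional fitting versus DMSO.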

Assay [9] in a line: APR_HepG2_CellCycleArrest_24hr: Apredica 24-hour HepG2 Assay for Cell Cycle Arrest (AID 2282905).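 Note: cell cycle arrest scored as ratio of 2N to 4N nuclear DNA content.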 The settings on record: imaging, actives raise or lower the signal. In short, it runs like this:
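Cell cycle arrest is scored from nuclear DNA content measured by high-content imaging of Hoechst 33342-stained HepG2 cells following 24-hour treatment at ten concentrations up to 200 uM, with DMSO as baseline.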

Assay [10] in a line: APR_HepG2_NuclearSize_24hr: Apredica 24-hour HepG2 Assay for Nuclear Size (AID 2282907). As to conditions: high-content imaging, actives raise or lower the signal. The method, boiled down:
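Compounds in DMSO (final 0.5%) were added to human HepG2 hepatoma cells at ten concentrations up to 200 uM for 24 hr. Fixed nuclei were stained with Hoechst 33342, and nuclear diameter was quantified from automated images.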

A short description of assay [11]: APR_HepG2_CellLoss_24hr: Apredica 24-hour HepG2 Assay for Cell Loss (AID 2282908).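 For AC50: fit in both directions so a hit may be cell loss or gain.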 The settings on record: high-content imaging. In short, it runs like this:
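Cell number is quantified by fluorescence imaging of Hoechst 33342-stained nuclei following dosing at 0.39–200 uM in 0.5% DMSO. Curves are fitted in both directions from the DMSO baseline.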

Assay [12] is described as follows: APR_HepG2_MicrotubuleCSK_24hr: Apredica 24-hour HepG2 Assay for Microtubule CSK Stabilty (AID 2282909). As to conditions: HepG2 microtubule cytoskeleton imaging, actives raise or lower the signal. In short, it runs like this: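 Steps: dose HepG2 for 24 h (0.39–200 uM, 0.5% DMSO); fix 30 min in 3.7% formaldehyde at room temperature; permeabilize; stain alpha-tubulin 60 min; image microtubule cytoskeleton at 20x. Signal change fitted in both directions relative to DMSO.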

Assay [13] can be described thus: APR_HepG2_MitoticArrest_24hr: Apredica 24-hour HepG2 Assay for Mitotic Arrest (AID 2282910). As to conditions: high-content imaging, actives raise or lower the signal. In short, it runs like this: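 Compounds are dosed onto HepG2 cells across ten concentrations up to 200 uM for 24 hr. Cells are then fixed in 3.7% formaldehyde, permeabilised, and labelled for phospho-histone H3 and nuclei; images are scored by cell cycle analysis and fitted bidirectionally relative to DMSO.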

A short description of assay [14]: APR_HepG2_MitoMembPot_24hr: Apredica 24-hour HepG2 Assay for Mitochondrial Membrane Potential (AID 2282911). As to conditions: imaging, actives raise or lower the signal. The method, boiled down: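 Mitochondrial membrane potential imaged via MitoTracker Red CMXRos (250 nM, 30 min pre-fixation) in fixed HepG2 cells with Hoechst nuclear identification. Ten concentrations 0.39–200 uM, 24 h treatment, 0.5% DMSO; CCCP as positive control.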

A short description of assay [15]: APR_HepG2_p53Act_24hr: Apredica 24-hour HepG2 Assay for p53 Activation (AID 2282913).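 Note: p53 protein immunofluorescence averaged per cell in HepG2 with Hoechst nuclei.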 As to conditions: high-content imaging, actives raise or lower the signal. The method, boiled down: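 Fluorescence imaging of formaldehyde-fixed HepG2 cells labelled for p53 and with Hoechst, 24 h after dosing (0.39–200 uM, duplicate wells, 0.5% v/v DMSO). Signal fitted in both directions relative to DMSO.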

Assay [16] in a line: APR_HepG2_CellCycleArrest_72hr: Apredica 72-hour HepG2 Assay for Cell Cycle Arrest (AID 2282914). The settings on record: high-content imaging, actives raise or lower the signal. In short, it runs like this:
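Read-out: nuclear DNA content from Hoechst 33342 high-content imaging (20x, six fields/well) after 3.7% formaldehyde fixation, fitted bidirectionally against DMSO. Treatment was 72 h in HepG2, ten concentrations 0.39–200 uM, duplicate, 0.5% DMSO.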

Assay [17] in a line: APR_HepG2_NuclearSize_1hr: Apredica 1-hour HepG2 Assay for Nuclear Size (AID 2282670). The settings on record: high-content imaging, actives raise or lower the signal. In short, it runs like this: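 HepG2 cells dosed 1 hr with 0.39–200 uM compound (0.5% DMSO), formaldehyde-fixed, Hoechst 33342-stained and imaged at 20x; nuclear diameter from nuclear stain, fitted bidirectionally against DMSO.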

Assay [18] can be described thus: APR_HepG2_StressKinase_1hr: Apredica 1-hour HepG2 Assay for Stress Kinase (AID 2282906). The settings on record: HepG2 stress kinase (phospho-c-Jun) imaging, actives raise or lower the signal. In short, it runs like this:
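HepG2 cells dosed 0.39-200 uM (0.5% DMSO) for 1 h, then formaldehyde-fixed. Stress kinase read by phospho-c-Jun immunofluorescence using high-content imaging; bidirectional fit vs DMSO.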

Assay [19] in a line: APR_HepG2_MitoMass_24hr: Apredica 24-hour HepG2 Assay for Mitochondrial Mass (AID 2282912). As to conditions: high-content imaging, actives raise or lower the signal. The method, boiled down:
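The liver line HepG2 was dosed in duplicate across a 0.39–200 uM series, with final DMSO held at 0.5% v/v, and harvested at 24 hr. High-content imaging measured mitochondrial dye staining.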

A short description of assay [20]: APR_HepG2_MitoMass_1hr: Apredica 1-hour HepG2 Assay for Mitochondrial Mass (AID 2282674). The settings on record: high-content imaging, actives raise or lower the signal. In short, it runs like this: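 HepG2 cells dosed 1 hr with 0.39-200 uM compound (0.5% DMSO), duplicate wells. Mitochondria stained with 250 nM MitoTracker Red CMXRos for 30 min before formaldehyde fixation, imaged at 20x by ArrayScan; bidirectional fit versus DMSO.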

As for `Cn1c(-c2ccccc2)cc(-c2ccccc2)[n+]1C`, the outcome in [1], in assay [3], in assay [4], in assay [5], in [6] and in assay [7] was inactive. Also, the compound was classed as inactive in [8], in assay [9], in [10], in assay [11], in [12] and in assay [13]. Further, the outcome in assay [14], in assay [15] and in [16] was inactive. Also, in [2], the AC50 was 2.11 µM (active).

On to `CCC(C)n1c(=O)[nH]c(C)c(Br)c1=O` (stereo not drawn), for which the call in assay [1], in assay [2], in [3], in [4], in [17] and in [5] was inactive. The result in assay [6], in assay [7], in [9], in assay [18], in assay [10] and in assay [11] was inactive. Besides, the compound was called inactive in assay [12], in assay [13], in assay [14], in assay [19] and in assay [15].

In the case of `COCC(C)N(C(=O)CCl)c1c(C)csc1C` (stereo not drawn), the compound was classed as inactive in assay [1], in assay [2], in assay [3], in assay [4], in assay [5] and in assay [6]. In addition, the compound was classed as inactive in assay [7], in assay [10], in assay [12], in assay [13], in assay [14] and in assay [19]. Further, the AC50 is 109 µM (active) in assay [9], 115 µM (active) in assay [11] and 92.6 µM (active) in [15].

Turning to `CC(C)Nc1nc(Cl)nc(NC(C)C)n1`, the result in [1], in [2], in assay [3], in [4], in assay [5] and in assay [6] was inactive. Also, the outcome in [7], in assay [20], in assay [9], in assay [10], in assay [11] and in assay [12] was inactive. Besides, the compound was called inactive in assay [13], in [19], in [15] and in assay [16]. Besides, the AC50 in assay [14] was 110 µM (active).

For the compound `N#Cc1c(Cl)cccc1Cl`, the call in [1], in [2], in [3], in assay [4], in assay [5] and in assay [6] was inactive. Moreover, the compound was classed as inactive in assay [7], in assay [8], in assay [9], in assay [18], in assay [10] and in assay [11]. For the same compound, the compound was classed as inactive in assay [12], in [13], in assay [14], in assay [19] and in assay [15].

Regarding `Cc1cc(C)nc(Nc2ccccc2)n1`, the compound was classed as inactive in [1], in assay [2], in assay [3], in assay [4], in assay [17] and in assay [5]. The outcome in [6], in [7], in assay [20], in [10], in assay [11] and in assay [12] was inactive. Also, the compound was classed as inactive in assay [13], in assay [19] and in [15]. The figures for the concentration at half-maximal activity (AC50) in [9], in [14] and in assay [16] were 43.7 µM (active), 75.7 µM (active) and 61.8 µM (active), respectively.

On to `CC(C)=CC1C(C(=O)OCc2coc(Cc3ccccc3)c2)C1(C)C` (stereo not drawn), for which the compound was classed as inactive in [1], in [2], in [3], in assay [4], in assay [17] and in assay [6]. Besides, the call in [7], in assay [20], in assay [10], in [11], in assay [12] and in assay [13] was inactive. The AC50 in [8] was 98.4 µM (active); in [9] it was 62.5 µM (active); in [14], 100 µM (active); in [16], 31.7 µM (active).

Consider `CC(C)NC(=O)N1CC(=O)N(c2cc(Cl)cc(Cl)c2)C1=O`, for which the call in assay [1], in [2], in [3], in assay [4], in assay [5] and in [6] was inactive. Also, the outcome in assay [7], in assay [8], in assay [9], in assay [18], in assay [10] and in [11] was inactive. Moreover, the call in assay [12], in assay [13], in [14], in [15] and in assay [16] was inactive.
